In the supplement of paper PMC7156485:
Values joined by “and” are separate entries in the source; they are usually repeats but may differ in a detail not shown here. Equal entries are not always repeated. ± gives the standard deviation of the averaged measurements.

What was measured:
Conditions in all cases: concentration: 10 µM; 24 h
[1] = test system: HCC1569; assay: cell number relative to DMSO (% of DMSO); higher = more cells (less growth inhibition / toxicity)
Method in brief: (§1)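 HCC1569 and TDF cells were seeded at 800 per well in 384-well plates in RPMI with 10% FBS and treated with compounds at 10 µM for 24 h at 37 °C, in triplicate. After fixation in 3.7% formaldehyde, cells were stained with a rabbit anti-H1.0 antibody, an AlexaFluor 647 secondary and DAPI, and six fields per well were imaged at ×10. H1.0 nuclear intensity or cell number is given as percent of the plate control, using the median of replicates, with HCC1569 values smoothed for positional effects.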

[2] = test system: TDF; assay: as above
Method in brief: as §1

[3] = test system: TDF; assay: H1.0 immunofluorescence intensity relative to DMSO (% of DMSO); higher = stronger H1.0 induction, active = 120 or more
Method in brief: as §1

[4] = test system: HCC1569; assay: H1.0 immunofluorescence intensity relative to DMSO (% of DMSO); higher = stronger H1.0 induction, active = 140 or more
Method in brief: as §1
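For H1.0 immunofluorescence intensity relative to DMSO in this document: TDF is a line of transformed human dermal fibroblasts of mesenchymal origin.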
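For cell number relative to DMSO in this document: TDF denotes transformed human dermal fibroblasts of mesenchymal origin.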

Compound | cell number [1] | cell number [2] | H1.0 immunofluorescence intensity [3] | H1.0 immunofluorescence intensity [4]
O=C1c2ccc(O)cc2OC(c2cc(O)c(O)c(O)c2)C1O (stereo not drawn) [Dihydrorobinetine] | 102 | 106 | 95.3 (inactive) | 95.3 (inactive)
Cl.Cl.NCCC(=O)NCCc1cnc[nH]1 [Carcinine dihydrochloride] | 97.3 | 107 | 94.6 (inactive) | 88.5 (inactive)
COc1ccc(Cl)cc1NC(=O)Nc1cc(C)nc2ccccc12 [N-(5-Chloro-2-methoxyphenyl)-N'-(2-methyl-4-quinolinyl)urea] | 90 | 103 | 104 (inactive) | 148 (active)
O=C(Nc1ccc(N2CCOCC2)c(S(=O)(=O)Nc2ccccc2Cl)c1)c1ccncc1 [Chk2 Inhibitor] | 98.5 | 110 | 87.3 (inactive) | 99.5 (inactive)
CCCCCCCCC=CCCCCCCCCCCCC(=O)O [13(Z)-Docosenoic acid] | 104 | 108 | 95.2 (inactive) | 102 (inactive)
Cc1nc(-c2ccccc2)c(-c2ccncc2)o1 | 99.2 | 116 | 94.1 (inactive) | 103 (inactive)
CCCCCC=CCC=CCCCCCCCCCC(=O)O [Eicosadienoic acid] | 103 ± 1.2 | 92.6 ± 7.5 | 100 (inactive) | 96.4 (inactive)
CCCCS(=N)(=O)CCC(N)C(=O)O [L-Buthionine-sulfoximine] | 102 | 96.6 | 97.4 (inactive) | 95.6 (inactive)
CN(C)CCC=C1c2ccccc2COc2ccc(CC(=O)O)cc21 [Olopatadine] | 102 | 106 | 90.3 (inactive) | 102 (inactive)
CC(C)Cn1cnc2c(N)nc3ccccc3c21 [Imiquimod] | 102 | 93.4 | 95.3 (inactive) | 108 (inactive)
Cc1ccc(-c2ncc(Cl)cc2-c2ccc(S(C)(=O)=O)cc2)cn1 [Etoricoxib] | 106 | 97.1 | 101 (inactive) | 92.2 (inactive)
CC(=O)O.CN=C(N)NCCCC(N)C(=O)O [NG-Monomethyl-L-arginine acetate] | 100 | 102 | 95.6 (inactive) | 101 (inactive)
CC(COc1ccccc1)N(CCCl)Cc1ccccc1.Cl (stereo not drawn) [Phenoxybenzamine.HCl] | 106 | 103 | 97.7 (inactive) | 102 (inactive)
NC(=O)c1cccc(N)c1 [3-aminobenzamide] | 98.6 | 102 | 90.5 (inactive) | 87.7 (inactive)
CN(c1ccccc1CNc1nc(Nc2ccc3c(c2)CC(=O)N3)ncc1C(F)(F)F)S(C)(=O)=O | 54.4 | 22.4 | 113 (inactive) | 126 (inactive)
CC12CC3CC(C)(C1)CC(N)(C3)C2.Cl [Memantine.HCl] | 94.8 | 102 | 90.8 (inactive) | 100 (inactive)
OC1C=CC(Br)C(O)C1O (mixture of isomers) [6-Bromo-4-cyclohexene-1,2,3-triol Mixed Isomers] | 99.9 | 105 | 97.5 (inactive) | 112 (inactive)
O=C1CCC(c2ccc(-n3ccnc3)cc2)=NN1 [Imazodan] | 95.5 | 93.8 | 103 (inactive) | 118 (inactive)
O=c1c(-c2ccc(F)cc2)c(-c2ccncc2)[nH]n1-c1ccc(Cl)cc1 [p38 MAP Kinase Inhibitor] | 102 | 111 | 95.2 (inactive) | 110 (inactive)
CCCCCCCCCCCC1N[C@H](C(=O)O)CS1 (stereo partly drawn) [(4R)-2-undecyl-1,3-thiazolidine-4-carboxylic acid] | 98.7 | 105 | 95.5 (inactive) | 96.9 (inactive)
CNC1C(O)C(NC)C2OC3(O)C(=O)CC(C)OC3OC2C1O (stereo not drawn) [Spectinomycin] | 104 | 98 | 97 (inactive) | 87 (inactive)
COc1ccccc1N1CCN(CCCCNC(=O)c2ccc3ccccc3c2)CC1 [N-{4-[4-(2-methoxyphenyl)-1-piperazinyl]butyl}-2-naphthamide] | 96.6 | 98.1 | 96.7 (inactive) | 114 (inactive)
C#CC(N)CCC(=O)O (stereo not drawn) [gamma-Acetylinic GABA] | 103 | 99.9 | 93.2 (inactive) | 84.4 (inactive)
CC(=O)Oc1ccccc1C(=O)O [Acetylsalicylic Acid] | 101 | 99 | 96.1 (inactive) | 102 (inactive)
CCCCCCCCC=CCCCCCCCCC(=O)O [10(E)-Nonadecenoic acid] | 96.1 | 98.8 | 97.4 (inactive) | 101 (inactive)
CC(N)C1CCC(C(=O)Nc2ccncc2)CC1.Cl.Cl (stereo not drawn) | 110 | 106 | 87.3 (inactive) | 90.1 (inactive)

Compound | cell number [1] | cell number [2] | H1.0 immunofluorescence intensity [3] | H1.0 immunofluorescence intensity [4]
CC1=C(C)C(=O)C(C(CCCCCC(=O)O)c2ccccc2)=C(C)C1=O (stereo not drawn) [Seratrodast] | 107 | 104 | 99.3 (inactive) | 82.5 (inactive)
Cc1cc(C)c(C=C2C(=O)Nc3ccccc32)[nH]1 | 102 | 108 and 105 | 94.2 (inactive) and 92.7 (inactive) | 115 (inactive) and 103 (inactive)
Cc1[nH]c2ccccc2c1CCNC(=O)c1cccs1 [N-[2-(2-methyl-1H-indol-3-yl)ethyl]-2-thiophenecarboxamide] | 102 | 95.5 | 97.1 (inactive) | 92.8 (inactive)
Cc1cnc(C(=O)NCCc2ccc(S(=O)(=O)NC(=O)NC3CCCCC3)cc2)cn1 [Glipizide] | 106 ± 3.7 | 107 ± 6.9 | 96.6 (inactive) | 103 (inactive)
CCCOc1cc2c(cc1\C(C)=C/C=C/C(C)=C/C(=O)O)C(C)(C)CCC2(C)C | 97.9 | 107 | 90.3 (inactive) | 95.9 (inactive)
COc1nccc(-c2c(-c3ccc(F)cc3)ncn2C2CCNCC2)n1 | 93.7 | 104 | 84.3 (inactive) | 99.5 (inactive)
CC=Cc1ccc(OC)cc1 [Anethole, trans-] | 96.1 | 81.4 | 107 (inactive) | 105 (inactive)
C=C1OC(CO)(n2cnc3c(N)ncnc32)C(O)C1O (stereo not drawn) [Decoyinine] | 107 | 105 | 91.6 (inactive) | 88.3 (inactive)
CC(C)OC(=O)CCCC=CCC1C(O)CC(O)C1CCC(O)CCc1ccccc1 (stereo not drawn) [Latanoprost] | 103 | 108 | 86.7 (inactive) | 105 (inactive)
CCN(CC)CCCCCCCCOC(=O)c1cc(OC)c(OC)c(OC)c1.Cl [TMB-8 hydrochloride] | 105 | 105 | 99.8 (inactive) | 84.2 (inactive)
COc1cc2c[n+](C)c3c4cc5c(cc4ccc3c2cc1OC)OCO5.[Cl-] | 85.3 | 34.7 | 138 (active) | 106 (inactive)
CCC(Sc1nnc2c(n1)[nH]c1ccccc12)C(=O)N1c2ccccc2Sc2ccccc21 (stereo not drawn) | 96.4 | 96.3 | 103 (inactive) | 700 (active)
O=C(O)CN(CCOCCOCCN(CC(=O)O)CC(=O)O)CC(=O)O | 99.4 | 105 | 90.3 (inactive) | 88.9 (inactive)
CC(=O)C1=C(O)C=C2Oc3c(C(C)=O)c(O)c(C)c(O)c3C2(C)C1=O (single isomer, unassigned; (+)) [(+)-Usnic acid] | 100 | 109 | 96.7 (inactive) | 91.2 (inactive)
CN1CCc2ccccc2Cc2[nH]c3ccccc3c2CC1 | 104 | 108 | 92.4 (inactive) | 100 (inactive)
COC(=O)C1C(O)CCC2CN3CCc4c([nH]c5ccccc45)C3CC21.Cl (stereo not drawn) [Rauwolscine hydrochloride] | 99.9 | 117 | 87 (inactive) | 103 (inactive)
CCN(CC)CCNC(=O)c1ccc(N)cc1.Cl [Procainamide hydrochloride] | 98.7 | 110 | 88.6 (inactive) | 99.1 (inactive)
NS(=O)(=O)Cc1noc2ccccc12 [Zonisamide] | 101 | 94.5 | 96 (inactive) | 90.5 (inactive)
CC1COc2c(N3CCN(C)CC3)c(F)cc3c(=O)c(C(=O)O)cn1c23 (stereo not drawn) [Levofloxacin] | 103 | 100 | 98.5 (inactive) | 101 (inactive)
CCCCOc1cc(CC2CNC(=O)N2)ccc1OC (stereo not drawn) | 101 | 110 | 85.3 (inactive) | 86.2 (inactive)
COc1ccc(-c2cc(=O)c3c(O)c(OC)c(OC)cc3o2)cc1O | 68.2 | 80.2 | 102 (inactive) | 139 (inactive)
CCN1CCCC1CNC(=O)c1cc(S(N)(=O)=O)ccc1OC (racemic) | 106 | 118 | 98.8 (inactive) | 99.3 (inactive)
O=C1c2ccccc2-n2c1nc1ccccc1c2=O [Tryptanthrin] | 96.9 | 53.6 | 101 (inactive) | 93.6 (inactive)
CN(C)CCOC(c1ccccc1)c1ccccc1.Cl [Diphenhydramine.HCl] | 106 | 103 | 100 (inactive) | 107 (inactive)
OCC1NC(CO)C(O)C1O [(2R,5R)-Bis(hydroxymethyl)-(3R,4R)-dihydroxypyrrolidine] | 102 | 101 | 91.3 (inactive) | 84.7 (inactive)
CC(C)c1[nH]n(-c2c(Cl)cccc2Cl)c2nc(Cc3ccc(OCCO)cc3)nc(=O)c1-2 [Cdk/Crk Inhibitor] | 55 | 26.7 | 131 (active) | 143 (active)
